From PubChem BioAssay
Active and inactive are the calls of the source. Unless noted, how the calls were made is not given here.

How the values were obtained:
[1] = compounds binding Alexa647 anti-His antibody – biochemical, small-molecule microarray, 635 nm fluorescence, artefact control for SMM control protein annotation, primary screen (AID 1128); details: higher = more signal;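 further: score merges feature fluorescence with signal-to-noise for each printed compound spot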
[2] = test system: Human papillomavirus type 1a E7 protein (residues 1-88); assay: HPV1a E7 small-molecule binders, primary screen, biochemical, small-molecule microarray, residues 1-88, 635 nm (AID 1129); details: small-molecule microarray binding, fluorescence 635 nm; higher = more signal
[3] = biological target: Focal adhesion kinase 1 (Homo sapiens) (UniProt Q05397); assay: PTK2 protein binding on printed compound slides – biochemical, small-molecule microarray, 635/667 nm fluorescence, BSA, DTT, primary screen (AID 1130); details: 635 nm fluorescence, higher = more signal;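 further: composite of spot emission at 667 nm and signal to noise over triplicate slides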
[4] = test system: Fibrinogen (Alexa647-labelled); assay: Alexa647-fibrinogen binding to printed small molecules – biochemical, small-molecule microarray, 635/667 nm fluorescence, artefact control for SMM control-protein annotation, profiling panel (AID 1131); details: fibrinogen-A647 binding fluorescence, higher = more signal;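 further: z-score merges 667 nm fluorescence with per-spot signal-to-noise over triplicate slides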
[5] = biological target: Follistatin (Homo sapiens) (UniProt P19883); assay: FST protein binding to printed compounds – biochemical, small-molecule microarray, 635/667 nm fluorescence, primary screen (AID 1132); details: 635 nm fluorescence, higher = more signal
[6] = biological target: Fibroblast growth factor 2 (Homo sapiens) (UniProt P09038); assay: basic fibroblast growth factor binding to printed compounds – biochemical, small-molecule microarray, 635/667 nm fluorescence, primary screen (AID 1133); details: FGF2, fluorescence 635/667, higher = more signal
[7] = JC-1 mitochondrial potential readout, lung cancer cells – cell-based, A549, JC-1 fluorescence, basal, 24 h, 100 nL, profiling panel (AID 1138); details: higher = more signal;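 further: A549 lung adenocarcinoma cells under basal conditions with no added stimulus; test concentration not given here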
Lefty1 = Lefty1 protein binding to printed compounds – biochemical, small-molecule microarray, 635/667 nm fluorescence, primary screen (AID 1139); details: fluorescence 635/667, higher = more signal
[8] = test system: wheat germ agglutinin (Triticum aestivum), Alexa647-labelled; assay: Alexa647-WGA lectin binding to printed small molecules – biochemical, small-molecule microarray, 635/667 nm fluorescence, artefact control for SMM control-protein annotation, profiling panel (AID 1140); details: WGA-A647 binding, 635 nm fluorescence, higher = more signal;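 further: score merges 667 nm feature emission with signal to noise over triplicate slides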
[9] = biological target: Luciferin 4-monooxygenase (Photinus pyralis) (UniProt P08659); assay: inhibition of purified Photinus pyralis luciferase – biochemical, luminescence, purified enzyme, 2006 set, primary screen (AID 1141); details: purified firefly luciferase, SteadyGlo luminescence, 30 min; higher = more signal, called active from +8 up or from −8 down;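 further: cell-free assay with purified firefly luciferase at 100 ng per well in PBS; test concentration not given here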
[10] = test system: Wnt5a (protein binding on small-molecule microarray); assay: small molecules binding Wnt5a protein – biophysical, small-molecule microarray, 635/667 nm fluorescence, primary screen (AID 1142); details: 635 nm fluorescence, higher = more signal;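 further: fluorescence read at 667 nm with signal to noise per printed feature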
[11] = ATP-based viability of Huh7 replicon cells – cell-based, CellTiter-Glo luminescence, basal, 48 h, cytotoxicity control for HCV replication inhibitor project, primary screen (AID 1143); details: higher = more signal, called active from +8 up or from −8 down;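 further: Huh7 hepatoma cells carrying a hepatitis C replication reporter with no stimulus; test concentration not given here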
[12] = Pseudomonas biofilm growth suppression – PAO1 strain, BacTiter-Glo luminescence, LB-PBS, primary screen (AID 1144); details: P. aeruginosa PAO1 biofilm, 12 h, higher = more signal
[13] = basal CRE-LacZ reporter activity in PC12 – cell-based, unstimulated, primary screen (AID 1145); details: no forskolin, luminescence, 4.5 h, higher = more signal, called active from +8 up or from −8 down
[14] = forskolin-driven CRE-LacZ activity in PC12 – cell-based, CRE-LacZ reporter, forskolin-stimulated, primary screen (AID 1146); details: luminescence, 4.5 h, higher = more signal, called active from +8 up or from −8 down;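 further: PC12 cells with 6xCRE LacZ reporter stimulated by forskolin 10 µM; beta-galactosidase reporter signal reflecting CREB driven transcription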
[15] = biological target: Streptavidin (Streptomyces avidinii) (UniProt P22629); assay: compounds binding control protein streptavidin – biophysical, small-molecule microarray, 635/667 nm fluorescence, artefact control for SMM compound annotation, primary screen (AID 1147); details: higher = more signal;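 further: signal reflects streptavidin binding to arrayed compounds as a control protein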
[16] = probe aInhba binding on compound microarray – biochemical, small-molecule microarray, 635/667 nm fluorescence, primary screen (AID 1148); details: higher = more signal;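 further: score merges 667nm spot fluorescence with signal-to-noise for antibody binding to printed compounds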
Torsin-1A (Homo sapiens) [17] = biological target: Torsin-1A (Homo sapiens) (UniProt O14656); assay: TOR1A wild-type binding on microarray – cell lysate, small-molecule microarray, lysate, 635/667 nm, primary screen (AID 1149); details: COS7 hTOR1A-WT lysate, 635 nm fluorescence, higher = more signal
Torsin-1A (Homo sapiens) [18] = biological target: Torsin-1A (Homo sapiens) (UniProt O14656); assay: torsin A mutant lysate binding on microarrays – cell lysate, small-molecule microarray, COS7 lysate, 635/667 nm fluorescence, primary screen (AID 1150); details: COS7 hTOR1A mutant lysate, 635 nm fluorescence, higher = more signal;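 further: score pools 667 nm emission and signal to noise measuring lysate protein binding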
[19] = test system: Sonic hedgehog protein (Shh); assay: Sonic hedgehog microarray binding compounds – biochemical, small-molecule microarray, 635/667 nm fluorescence, primary screen (AID 1151); details: 635 nm fluorescence, higher = more signal;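 further: Shh protein binding to compounds spotted on small-molecule microarray slides; score combines spot fluorescence intensity with signal-to-noise across triplicate slides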

Chain of Focal adhesion kinase 1 (Homo sapiens) (Q05397 whole entry, looked up): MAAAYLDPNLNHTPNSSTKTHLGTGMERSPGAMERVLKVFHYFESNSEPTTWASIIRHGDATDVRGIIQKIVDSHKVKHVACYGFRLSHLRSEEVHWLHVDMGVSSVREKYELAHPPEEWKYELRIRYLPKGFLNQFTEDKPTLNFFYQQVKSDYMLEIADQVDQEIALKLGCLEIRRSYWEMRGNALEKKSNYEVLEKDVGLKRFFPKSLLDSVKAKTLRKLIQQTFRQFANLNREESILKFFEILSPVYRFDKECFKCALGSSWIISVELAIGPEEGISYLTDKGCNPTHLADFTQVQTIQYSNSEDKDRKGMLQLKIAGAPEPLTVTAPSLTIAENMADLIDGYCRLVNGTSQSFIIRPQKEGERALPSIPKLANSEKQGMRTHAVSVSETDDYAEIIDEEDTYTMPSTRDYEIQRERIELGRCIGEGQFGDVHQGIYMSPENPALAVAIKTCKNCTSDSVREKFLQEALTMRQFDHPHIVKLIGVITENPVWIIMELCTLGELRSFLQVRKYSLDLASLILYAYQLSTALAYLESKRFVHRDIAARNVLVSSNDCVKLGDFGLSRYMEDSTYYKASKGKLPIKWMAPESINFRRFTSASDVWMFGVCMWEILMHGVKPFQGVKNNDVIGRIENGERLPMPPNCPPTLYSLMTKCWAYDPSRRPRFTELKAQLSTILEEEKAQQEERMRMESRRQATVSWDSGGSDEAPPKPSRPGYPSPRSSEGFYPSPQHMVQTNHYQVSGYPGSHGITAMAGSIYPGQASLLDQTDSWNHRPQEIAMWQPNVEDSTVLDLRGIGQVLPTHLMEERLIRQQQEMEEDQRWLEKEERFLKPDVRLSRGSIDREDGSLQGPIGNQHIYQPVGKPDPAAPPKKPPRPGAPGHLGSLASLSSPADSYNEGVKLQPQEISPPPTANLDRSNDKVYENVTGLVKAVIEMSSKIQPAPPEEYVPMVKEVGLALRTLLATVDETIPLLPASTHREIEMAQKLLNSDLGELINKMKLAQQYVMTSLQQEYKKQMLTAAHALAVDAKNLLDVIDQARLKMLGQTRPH
Chain of Streptavidin (Streptomyces avidinii) (P22629 whole entry, looked up): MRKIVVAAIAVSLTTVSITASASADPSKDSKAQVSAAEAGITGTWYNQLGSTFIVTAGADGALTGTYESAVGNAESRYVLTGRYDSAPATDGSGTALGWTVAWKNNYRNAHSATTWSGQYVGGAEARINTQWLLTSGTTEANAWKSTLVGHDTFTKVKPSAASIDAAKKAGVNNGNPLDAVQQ
Chain of Fibroblast growth factor 2 (Homo sapiens) (P09038 whole entry, looked up): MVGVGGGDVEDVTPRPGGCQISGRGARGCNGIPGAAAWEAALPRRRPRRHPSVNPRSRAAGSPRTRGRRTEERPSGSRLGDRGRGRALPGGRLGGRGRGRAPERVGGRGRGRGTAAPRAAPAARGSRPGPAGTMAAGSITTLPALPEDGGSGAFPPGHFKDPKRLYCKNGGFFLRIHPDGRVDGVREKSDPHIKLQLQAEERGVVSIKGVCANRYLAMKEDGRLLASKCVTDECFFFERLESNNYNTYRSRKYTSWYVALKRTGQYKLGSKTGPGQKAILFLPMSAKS
Chain of Luciferin 4-monooxygenase (Photinus pyralis) (P08659 whole entry, looked up): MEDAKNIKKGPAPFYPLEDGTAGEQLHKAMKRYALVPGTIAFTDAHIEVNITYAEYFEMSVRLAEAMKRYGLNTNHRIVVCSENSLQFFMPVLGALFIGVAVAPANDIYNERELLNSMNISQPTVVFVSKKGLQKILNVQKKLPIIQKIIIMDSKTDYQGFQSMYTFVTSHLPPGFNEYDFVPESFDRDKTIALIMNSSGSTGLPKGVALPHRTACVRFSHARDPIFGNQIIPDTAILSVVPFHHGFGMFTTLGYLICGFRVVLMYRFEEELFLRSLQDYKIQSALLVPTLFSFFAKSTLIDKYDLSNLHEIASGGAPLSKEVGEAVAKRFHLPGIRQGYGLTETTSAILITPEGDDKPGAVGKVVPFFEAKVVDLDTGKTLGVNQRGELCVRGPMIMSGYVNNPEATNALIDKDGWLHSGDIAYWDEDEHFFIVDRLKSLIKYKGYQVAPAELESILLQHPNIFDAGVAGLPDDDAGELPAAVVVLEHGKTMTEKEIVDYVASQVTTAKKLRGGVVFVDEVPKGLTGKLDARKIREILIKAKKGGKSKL
Chain of Torsin-1A (Homo sapiens) (O14656 whole entry, looked up): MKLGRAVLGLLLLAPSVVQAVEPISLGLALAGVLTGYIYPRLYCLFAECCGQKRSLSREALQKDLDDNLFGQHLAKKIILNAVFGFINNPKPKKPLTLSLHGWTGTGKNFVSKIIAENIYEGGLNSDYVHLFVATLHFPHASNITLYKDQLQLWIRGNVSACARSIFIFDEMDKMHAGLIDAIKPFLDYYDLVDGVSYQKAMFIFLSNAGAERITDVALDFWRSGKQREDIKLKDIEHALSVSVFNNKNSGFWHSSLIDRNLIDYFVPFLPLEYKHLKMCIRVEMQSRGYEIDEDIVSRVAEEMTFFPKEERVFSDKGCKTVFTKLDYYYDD
Chain of Follistatin (Homo sapiens) (P19883 whole entry, looked up): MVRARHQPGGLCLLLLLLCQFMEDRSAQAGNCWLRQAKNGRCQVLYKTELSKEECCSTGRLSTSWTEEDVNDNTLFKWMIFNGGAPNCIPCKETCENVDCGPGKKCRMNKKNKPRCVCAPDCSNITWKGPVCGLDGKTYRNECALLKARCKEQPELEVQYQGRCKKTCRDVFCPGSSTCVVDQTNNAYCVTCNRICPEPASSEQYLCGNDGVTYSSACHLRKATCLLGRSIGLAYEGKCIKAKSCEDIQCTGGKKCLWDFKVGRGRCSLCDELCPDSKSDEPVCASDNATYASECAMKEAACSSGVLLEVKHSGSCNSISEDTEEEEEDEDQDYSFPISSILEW

Row | Compound | composite z-score [1] | composite z-score [2] | composite z-score [3] | composite z-score [4] | composite z-score [5] | composite z-score [6] | z-score [7] | composite z-score (Lefty1) | composite z-score [8] | z-score [9] | composite z-score [10] | z-score [11] | z-score [12] | z-score [13] | z-score [14] | composite z-score [15] | composite z-score [16] | composite z-score (Torsin-1A (Homo sapiens) [17]) | composite z-score (Torsin-1A (Homo sapiens) [18]) | composite z-score [19]
1 | CCCCC(=C=CC[C@@H](O)c1ccc(OCCO)cc1)C[C@@H](O)COCc1ccccc1 | 0.0164 | -0.445 | -0.0498 | -1.01 | 1.31 | 0.567 | 1.72 | 0.973 | 0.614 | -1.58 (inactive) | 0.511 | -2.32 (inactive) | -0.656 (inactive) | 12.1 (active) | -1.48 (inactive) | -0.476 | -0.203 | 0.611 | 0.699 | 1.38
2 | C=CCOC(=O)[C@@H]1[C@H]2C(=O)O[C@H](c3ccccc3)[C@H](c3ccccc3)N2[C@H](c2ccc(OCCOC(=O)[C@H]3C[C@H]4C(=O)N[C@@H](CCCCN(C)C)C(=O)N4[C@H]3c3cccc(OCCO)c3)cc2)[C@@]12C(=O)Nc1ccc(I)cc12 | 2.94 | 1.17 | 0.319 | 0.758 | 1.48 | 1.59 | -0.717 | 1.49 | 0.768 | -0.517 (inactive) | 0.402 | -0.015 (inactive) | 0.172 (inactive) | -0.801 (inactive) | 0.387 (inactive) | 0.458 | 0.019 | 1.61 | 1.52 | 2.05
3 | Cc1ccc(S[C@]2(C(=O)NC3CC3)CC(=O)N(Cc3ccccc3Cl)[C@@H]2c2ccc(CO)cc2I)cc1 | 2.99 | 1.05 | 1.31 | 0.811 | 1.45 | 1.67 | 0.677 | 0.101 | 0.277 | 0.352 (inactive) | 1.3 | -1.5 (inactive) | -0.637 (inactive) | 0.145 (inactive) | 1.13 (inactive) | 0.163 | 0.0471 | 0.765 | 1.01 | 1.67
4 | COc1ccc([Si](C)(C)[C@@H]2[C@@H](CCn3cc([C@H](O)c4ccccc4)nn3)O[C@]3(C(=O)N(Cc4ccc(N5CCOC5=O)cc4)c4ccccc43)[C@H]2C)cc1 | 0.551 | 1.06 | -0.0646 | 0.851 | 1.07 | 1.04 | 0.708 | 1.14 | 0.616 | 0.82 (inactive) | 0.127 | -3.81 (inactive) | -0.41 (inactive) | -0.0533 (inactive) | -0.0224 (inactive) | 0.204 | -0.128 | 1.15 | 1.14 | 1.85
5 | O=C1OC[C@@H](c2ccccc2)N2CC(/C=C/c3ccccc3)=CC12 (stereo not given in full) | -0.206 | 0.725 | -0.542 | -0.593 | -1.29 | -1.45 | 0.0121 | -1.58 | -0.408 | 0.0761 (inactive) | -0.82 | -2.59 (inactive) | 0.476 (inactive) | 0.945 (inactive) | -1.57 (inactive) | -0.274 | -0.239 | -0.872 | -1.31 | -1.05
6 | CCOC(=O)[C@@H]1[C@@H]2C(=O)N(CC)C(=O)[C@@H]2C[C@@H]1Sc1ccccc1 | 1.62 | 1.2 | 0.592 | 0.462 | 0.329 | 0.0435 | -1.24 | 0.307 | 0.402 | 1.4 (inactive) | 0.202 | 0.371 (inactive) | -0.868 (inactive) | 0.136 (inactive) | 1.04 (inactive) | 0.603 | 0.0357 | 0.592 | 0.975 | 0.209
7 | COc1ccc(C(O)C2C=CC3C(=O)N(c4ccccc4)C(=O)C3N2Nc2ccccc2)cc1OCc1ccccc1 (stereo not given) | 0.621 | 1.24 | 0.315 | 0.942 | 1.22 | -0.132 | -0.0208 | 0.788 | 1.22 | -0.414 (inactive) | 0.302 | 0.197 (inactive) | -1.12 (inactive) | 0.0535 (inactive) | 0.414 (inactive) | 0.887 | 0.185 | 0.867 | 0.887 | 0.81
8 | C[C@]1(C(=O)O)c2ccccc2C(=O)N(Cc2ccccc2)[C@H]1c1ccc(CO)cc1 | -1.17 | -2.07 | 0.343 | -2.48 | -0.828 | -1.33 | 0.686 | -2.05 | -1.37 | -0.84 (inactive) | -0.326 | -1.25 (inactive) | 0.461 (inactive) | 0.001 (inactive) | -0.301 (inactive) | -0.867 | -0.176 | -1.06 | -0.224 | -1.98
9 | COc1ccc(NN2C(C(O)c3ccccn3)C=CC3C(=O)N(C4CCCCC4)C(=O)C32)cc1 (stereo not given) | 0.914 | 1.22 | 0.342 | 0.955 | 0.888 | 0.421 | 0.717 | -0.223 | 0.836 | -2.74 (inactive) | 0.483 | -0.924 (inactive) | -1.43 (inactive) | -0.471 (inactive) | -0.119 (inactive) | 1.37 | 0.0183 | 0.0607 | 0.542 | -0.0244
10 | CC(C)c1ccc(NN2C(C(O)c3ccco3)C=CC3C(=O)N(c4ccccc4)C(=O)C32)cc1 (stereo not given) | 1.26 | 1.22 | 1.14 | 0.995 | 1.26 | 0.0324 | 0.222 | 0.634 | 1.32 | -1.29 (inactive) | 0.445 | -0.604 (inactive) | -0.688 (inactive) | 0.622 (inactive) | -0.554 (inactive) | 1.47 | 0.271 | 0.185 | 0.445 | 0.794
